# Several values for one entry are separate records, joined by “and”; a condition that tells them apart may be missing. Equal entries are not always repeated. Activity calls are given as the source filed them. Cut-off read from the data, not from the text of the source, unless noted: active = inhibition above about 80%; inactive = the rest.
# Key:
# [1] = UWB1.289 ovarian carcinoma cell growth inhibition, synergistic combos for chromothripsis tumors, BGB or cisplatin combos (AID 1671456); settings: UWB1.289 ovarian carcinoma cells, stronger effect = higher value;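 note: cells exposed to compound for four days; 0% = vehicle DMSO and 100% = killing by high DMSO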
# [2] = LFS_MB_2R medulloblastoma cell growth inhibition, synergistic combos for chromothripsis tumors, cisplatin combos (AID 1671457); settings: LFS_MB_2R medulloblastoma cells, stronger effect = higher value;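 note: cells exposed to compound for four days before readout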
# [3] = MDA-MB-436 breast carcinoma cell growth inhibition, synergistic combos for chromothripsis tumors, BGB or cisplatin combos (AID 1671458; call rule not given here;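 note: cells exposed for 96 hours; 0% = vehicle DMSO and 100% = killing by high DMSO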); settings: MDA-MB-436 breast carcinoma growth inhibition, drug combinations, stronger effect = higher value
# [4] = UWB1.289_BRCA1 ovarian cancer growth, cell-based, BGB or cisplatin combinations (AID 1671459); settings: UWB1.289 BRCA1 ovarian carcinoma, drug combinations, stronger effect = higher value
# [5] = human astrocyte viability loss, single and combined drugs, cytotoxicity control for chromothriptic childhood tumor combination screen, cell-based, BGB or cisplatin IC20 combos (AID 1671460); settings: Human astrocytes, drug combinations, stronger effect = higher value;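 note: cells exposed to compounds for 96 hours before viability readout; 0% = vehicle and 100% = killing control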
# [6] = growth inhibition of BT084 medulloblastoma cells, cell-based, ICGC_MB145, cisplatin and BGB IC40 combos (AID 1671461); settings: drug combinations, stronger effect = higher value;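 note: cells exposed to drugs for 96 hours; 0% = vehicle DMSO and 100% = high DMSO full killing control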
# [7] = growth inhibition of RCMB18 medulloblastoma cells, cell-based, cisplatin and BGB IC40 combos (AID 1671462); settings: stronger effect = higher value;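 note: cells exposed to compound for four days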
# [8] = growth inhibition of CRL1545 osteosarcoma cells, cell-based, cisplatin and BGB IC20 combos (AID 1671464); settings: stronger effect = higher value;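 note: cells exposed to compound for 96 hours before readout; 0% = vehicle DMSO and 100% = high DMSO killing control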
# F380Y = assay: modulators of BK channel variants, profiling panel, selectivity assay, cell-based, U2OS BacMam, thallium flux, beta subunits (AID 1259406;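 active = thallium flux through the channel raised or lowered by more than 3 SD from vehicle-only wells, actives on both sides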;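 note: initial slope of Thallos dye fluorescence rise after thallium is added; log ratio against the mean of 0.3% DMSO vehicle wells on the same plate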); settings: at 30 µM
# F380Y/beta1 = assay: as above; settings: at 30 µM
# [9] = measured here: inhibition with BGB combination, at 0.05 µM
# [10] = measured here: inhibition with cisplatin combination, at 0.05 µM
# [11] = measured here: combination with cisplatin, at 0.5 µM
# [12] = measured here: combination with cisplatin, at 5 µM
# [13] = measured here: BGB combination, at 0.5 µM
# [14] = measured here: BGB combination, at 5 µM
# [15] = measured here: cisplatin combination, at 0.5 µM
# [16] = measured here: cisplatin combination, at 5 µM
# [17] = BGB combination, concentration series, at 5 µM
# [18] = cisplatin combination, concentration series, at 5 µM
# [19] = measured here: combo with BGB IC20, at 0.5 µM
# [20] = measured here: combo with cisplatin IC20, at 0.5 µM
# [21] = cisplatin combination, at 0.5 µM
# [22] = measured here: BGB IC40 combination 0.05 uM, at 0.05 µM
# [23] = measured here: BGB IC40 combination, at 0.05 µM
# [24] = measured here: with BGB IC20 combination, at 0.5 µM
# [25] = measured here: with cisplatin IC20 combination, at 0.5 µM
structure (smiles),measurement,setting,value
O=NN(CCCl)C(=O)NC1CCCCC1,inhibition,[1]; at 0.5 µM,-3.74% (inactive) and -1.89% (inactive)
same,inhibition,[1]; [9],-37.8% and -16.5%
same,inhibition,[1]; [10],-17.9% and -15%
same,inhibition,[2]; at 0.5 µM,-23.1% (inactive) and -22.9% (inactive)
same,inhibition,[2]; [11],-21.1% and -18.8%
same,inhibition,[2]; [12],-70.5% and -18.7%
same,inhibition,[3]; at 0.5 µM,-40.6% (inactive) and -11.5% (inactive)
same,inhibition,[3]; [13],-36.9% and -5.88%
same,inhibition,[3]; [14],-35% and -10.4%
same,inhibition,[3]; [15],-61.4% and -18.5%
same,inhibition,[3]; [16],-41.1% and -14.2%
same,inhibition,[4]; [17],-29.6% and 11.3%
same,inhibition,[4]; at 0.5 µM,-16.2% (inactive) and 2.2% (inactive)
same,inhibition,[4]; [18],3.2% and 10.4%
same,inhibition,[5]; at 0.5 µM,-9.22% (inactive) and 7.1% (inactive)
same,inhibition,[5]; [19],-20% and 5.8%
same,inhibition,[5]; [20],-3.02% and 3.4%
same,inhibition,[6]; at 0.5 µM,-34.8% (inactive) and -13.6% (inactive)
same,inhibition,[6]; [21],-11.4% and -21.6%
same,inhibition,"[6]; cisplatin combination, at 5 µM",1.31% and -15.5%
same,inhibition,[6]; [22],-11% and -18.6%
same,inhibition,"[6]; single agent, at 5 µM",-27.6% and -16%
same,inhibition,[7]; at 0.5 µM,-19.6% (inactive) and -7.56% (inactive)
same,inhibition,"[7]; cisplatin combo, at 5 µM",-8.32% and -2.07%
same,inhibition,[7]; [23],3.33% and -8.31%
same,inhibition,[7]; [11],-12.9% and 7.07%
same,inhibition,"[7]; single agent, at 5 µM",-26.9% and -32.7%
same,inhibition,[8]; at 0.5 µM,-41.9% (inactive) and 12.8% (inactive)
same,inhibition,[8]; [24],-11.7% and 21.6%
same,inhibition,[8]; [25],-60.6% and 8.43%
same,inhibition,"[8]; single agent, at 0.05 µM",-56.9% and 27.3%
same,inhibition,"[8]; single agent, at 5 µM",-2.19% and 10%
COc1cc(C(=O)NC2CCCNC2)cc(OC)c1OC (stereo not given),log fold change Tl+ flux,F380Y,-0.0595 (inactive)
same,log fold change Tl+ flux,F380Y/beta1,-0.0621 (inactive)
O=NN(CCCl)C(=O)NCCCl,inhibition,[1]; at 0.5 µM,-5.7% (inactive)
same,inhibition,[1]; [9],-21%
same,inhibition,[1]; [10],-12%
same,inhibition,[2]; at 0.5 µM,-21.9% (inactive)
same,inhibition,[2]; [11],-14.5%
same,inhibition,[2]; [12],-18.3%
same,inhibition,[3]; at 0.5 µM,-8.21% (inactive)
same,inhibition,[3]; [13],-10%
same,inhibition,[3]; [14],-8.63%
same,inhibition,[3]; [15],-2.04%
same,inhibition,[3]; [16],-6.22%
same,inhibition,[4]; [17],3.47%
same,inhibition,[4]; at 0.5 µM,-1.58% (inactive)
same,inhibition,[4]; [18],19.3%
same,inhibition,[5]; at 0.5 µM,12.8% (inactive)
same,inhibition,[5]; [19],26.4%
same,inhibition,[5]; [20],2.42%
same,inhibition,[6]; at 0.5 µM,-12.6% (inactive)
same,inhibition,[6]; [21],-0.565%
same,inhibition,"[6]; cisplatin combination, at 5 µM",5.72%
same,inhibition,[6]; [22],22.3%
same,inhibition,"[6]; single agent, at 5 µM",10.8%
same,inhibition,[7]; at 0.5 µM,-5.05% (inactive)
same,inhibition,"[7]; cisplatin combo, at 5 µM",-0.239%
same,inhibition,[7]; [23],-34.5%
same,inhibition,[7]; [11],22.9%
same,inhibition,"[7]; single agent, at 5 µM",-38.3%
same,inhibition,[8]; at 0.5 µM,-14.2% (inactive)
same,inhibition,[8]; [24],-17.2%
same,inhibition,[8]; [25],-12.8%
same,inhibition,"[8]; single agent, at 0.05 µM",-3.95%
same,inhibition,"[8]; single agent, at 5 µM",10.1%
Nc1[nH]c(=O)ncc1F,inhibition,[1]; at 0.5 µM,-7.68% (inactive)
same,inhibition,[1]; [9],-29.7%
same,inhibition,[1]; [10],-21.7%
same,inhibition,[2]; at 0.5 µM,-27.6% (inactive)
same,inhibition,[2]; [11],-24.1%
same,inhibition,[2]; [12],-29.1%
same,inhibition,[3]; at 0.5 µM,-31.1% (inactive)
same,inhibition,[3]; [13],-21.4%
same,inhibition,[3]; [14],-20.1%
same,inhibition,[3]; [15],-54.4%
same,inhibition,[3]; [16],-28.4%
same,inhibition,[4]; [17],-10.1%
same,inhibition,[4]; at 0.5 µM,-22% (inactive)
same,inhibition,[4]; [18],-7.2%
same,inhibition,[5]; at 0.5 µM,-16.9% (inactive)
same,inhibition,[5]; [19],-11.3%
same,inhibition,[5]; [20],-15.3%
same,inhibition,[6]; at 0.5 µM,-18.1% (inactive)
same,inhibition,[6]; [21],-7.67%
same,inhibition,"[6]; cisplatin combination, at 5 µM",-29%
same,inhibition,[6]; [22],-18.5%
same,inhibition,"[6]; single agent, at 5 µM",-35%
same,inhibition,[7]; at 0.5 µM,-4.87% (inactive)
same,inhibition,"[7]; cisplatin combo, at 5 µM",12.7%
same,inhibition,[7]; [23],-1.76%
same,inhibition,[7]; [11],22.6%
same,inhibition,"[7]; single agent, at 5 µM",67.5%
same,inhibition,[8]; at 0.5 µM,-33% (inactive)
same,inhibition,[8]; [24],-8.11%
same,inhibition,[8]; [25],-45.4%
same,inhibition,"[8]; single agent, at 0.05 µM",-16.8%
same,inhibition,"[8]; single agent, at 5 µM",-1.42%
same,log fold change Tl+ flux,F380Y,0.0331 (inactive)
same,log fold change Tl+ flux,F380Y/beta1,0.0164 (inactive)

# From PubChem BioAssay
